According to PubChem BioAssay AID504834 (National Center for Advancing Translational Sciences (NCATS), 2011):
Hit rate of the full screen: of about 320,000 compounds, about 22,000 (6.9%) were called active. About 27% were inconclusive and are not listed. Shown is part of a subset that was picked to be rich in actives. Values without a mark were called inactive. Calls follow the shape of the dose curve; as a rule, active = well fitted inhibition curve with a large enough effect; inconclusive = small, poorly fitted or top-dose-only effect, or another doubt; inactive = no such curve, though single readings can be large or run the other way.

Assay: Primary qHTS for delayed death inhibitors of the malarial parasite plastid, 96 hour incubation
Settings: P. falciparum luciferase reporter growth; series mostly up to 28.7 µM; activity change, negative = inhibition: at the top concentration
Outline: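 P. falciparum expressing integrated firefly luciferase, in erythrocytes at 2% hematocrit, 0.05% parasitemia, incubated with compounds 96 h at 37 C, 5% CO2. Growth inhibition read as loss of luminescence; two-generation exposure targets delayed-death apicoplast inhibitors.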
% is scaled to controls: 0 for no effect and ±100 for the full control effect; potency is read from the fitted curve at half-maximal effect.

| SMILES | activity change, negative = inhibition | Potency |
| --- | --- | --- |
| COc1ccc(C(=O)N2CCCC(C(=O)c3ccccc3OC)C2)cc1OC (configuration not stated) | -26.1% (inactive) | – |
| Cc1cc2oc(=O)cc(CN(C)Cc3ccc(OC(F)F)cc3)c2cc1Cl | – | 2.62 µM (active) |
| C=Cn1cc[n+](CC(=O)c2ccc(OC)c(OC)c2)c1 | -6.61% (inactive) | – |
| CC(CN1CCOCC1)OC(=O)c1ccc(Cl)cc1Cl (configuration not stated) | 5.52% (inactive) | – |
| O=C(c1ccc(S(=O)(=O)N2CCOCC2)cc1)N1CCN(c2ccccc2)CC1 | -21.8% (inactive) | – |
| Cc1nnc(NC(=O)Nc2ccc(Cl)c(Cl)c2)s1 | -59% (inactive) | – |
| CC(C)(C)N(CC#CCC(O)(c1ccccc1)C1CCCC1)CCO (configuration not stated) | 1.1% (inactive) | – |
| Cc1c2cnn(CC(=O)NCCCN3CC(C)CC(C)C3)c(=O)c2c(C)n1Cc1ccc(Cl)cc1 (configuration not stated) | 3.52% (inactive) | – |
| COc1ccccc1N(C)C(=O)c1cc(S(=O)(=O)N2CCc3ccccc32)cn1C | 0.199% (inactive) | – |
| Cc1ccc(Cl)cc1NC(=S)N(CCN(C)C)Cc1cccs1 | 42.5% (inactive) | – |
| Cc1cccnc1NC(=O)c1cccc(S(=O)(=O)N2CCN(c3ccc(F)cc3)CC2)c1 | -18.5% (inactive) | – |
| CC12CCC(C(=O)N(c3cccc(Cl)c3)C1=O)C2(C)C (configuration not stated) | 86.3% (inactive) | – |
| COCCNC(=O)COc1ccc(C)c(C)c1 | 24.7% (inactive) | – |
| CC(=O)c1sc(N)nc1C | 60.6% (inactive) | – |
| COc1ccc(C(=O)Nc2ccc(C(=O)NCC3CCCO3)cc2)c(OC)c1OC (configuration not stated) | -8.54% (inactive) | – |
| Cc1cc(C)c2[nH]c(=O)c(C(c3nnnn3Cc3ccc4c(c3)OCO4)N3CCCC3)cc2c1 (configuration not stated) | 0% (inactive) | – |
| O=C1c2ccccc2C(O)N1Cc1ccccc1Cl (configuration not stated) | 59.3% (inactive) | – |
| Cn1c(SCC(=O)N2CCCC2)nnc1-c1ccc2c(c1)OCO2 | -17.5% (inactive) | – |
| COC(=O)c1cn(C)c2ccc(S(=O)(=O)N3CC(C)CC(C)C3)cc2c1=O (configuration not stated) | – | 3.7 µM (active) |
| CN(C(=O)CN1C(=O)S/C(=C\c2ccccc2F)C1=O)C1CCS(=O)(=O)C1 (configuration not stated) | 6.95% (inactive) | – |
| O=C(c1cccc(C(=O)N2CCN(c3ccc(F)cc3)CC2)c1)N1CCN(c2ccc(F)cc2)CC1 | – | 9.28 µM (active) |
| O=C(Cc1ccccc1)N1CCN(C2CCCCCC2)CC1 | 203% (inactive) | – |
| COc1ccc(NC(=O)N2CCC(Cc3ccccc3)CC2)cc1 | 151% (inactive) | – |
| O=C(O)c1ccccc1NC(=S)NC(NC(=O)c1ccccc1[N+](=O)[O-])C(Cl)(Cl)Cl (configuration not stated) | – | 13.1 µM (active) |
| CNCC(O)c1ccc(O)c(O)c1 (configuration not stated) | 3% (inactive) | – |
| CCCCN(CC(=O)Nc1cccc(S(=O)(=O)N2CCCC2)c1)Cc1nc2ccccc2c(=O)[nH]1 | – | 5.86 µM (active) |

| SMILES | activity change, negative = inhibition | Potency |
| --- | --- | --- |
| CCCC(O)(c1ccc(OC)cc1)C(CN(C)C)c1ccccc1 (configuration not stated) | – | 14.7 µM (active) |
| O=S(=O)(NCCNS(=O)(=O)c1ccccc1)c1ccccc1 | 50.1% (inactive) | – |
| COc1ccc(N(C)S(=O)(=O)c2ccc3c(c2)CC(C)N3C(=O)C2CC2)c(OC)c1 (configuration not stated) | 11.3% (inactive) | – |
| COc1cc(NC(=O)N2CCOCC2)cc(OC)c1 | 19.1% (inactive) | – |
| Cc1cccc(C)c1NC(=O)N1CC(C)OC(C)C1 (configuration not stated) | 17.2% (inactive) | – |
| Cc1cccc(OP(=O)(Nc2c(C)n(C)n(-c3ccccc3)c2=O)Oc2cccc(C)c2)c1 | 16% (inactive) | – |
| S=C(Nc1ccc(Br)cc1)NC1CCN(Cc2ccccc2)CC1 | -20.3% (inactive) | – |
| COc1ccccc1C(=O)NN1C(=O)C2C3C=CC(O3)C2C1=O (configuration not stated) | 12.9% (inactive) | – |
| COP(=O)(NS(=O)(=O)c1ccccc1)OC | – | 5.22 µM (active) |
| Cc1nnc2n1N=C(c1ccc3c(c1)NC(=O)CO3)CS2 | -25.6% (inactive) | – |
| O=c1[nH]c(=O)n(-c2ccc(F)cc2)c(O)c1C=NCCN1CCCCC1 | -0.537% (inactive) | – |
| CCn1c(SCC(=O)NNC(=O)c2ccc(OC)cc2)nnc1C(C)C | -16.7% (inactive) | – |
| CCCCC(c1nnnn1CS(=O)(=O)c1ccc(C)cc1)N1CCC(C(N)=O)CC1 (configuration not stated) | -0.154% (inactive) | – |
| O=C(C1CCN(S(=O)(=O)c2ccc(Br)s2)CC1)N1CCN(c2ccccc2)CC1 | 22.1% (inactive) | – |
| COc1ccccc1CCNC(=O)CN1C(=O)NC2(CCCC2)C1=O | -0.162% (inactive) | – |
| Cc1ccc(NC(=S)N(CCN(C)C)Cc2cccs2)cc1C | 14.5% (inactive) | – |
| O=C1CCN(CCCc2ccccc2)CCN1CCO | 5.15% (inactive) | – |
| Cc1c(C)n(Cc2ccc(Cl)cc2)c2ccc(C(=O)NCCCN3CCOCC3)cc12 | -20% (inactive) | – |
| O=C(CCc1nnc(Cc2ccc3c(c2)OCO3)o1)NCCc1ccccc1Cl | 10.2% (inactive) | – |
| COc1cccc(CNC(=O)COC(=O)CN2C(=O)NC3(CCCCC3C)C2=O)c1 (configuration not stated) | 5.85% (inactive) | – |
| O=S(=O)(NC1CCN(S(=O)(=O)c2ccc3c(c2)OCCO3)CC1)c1c(F)cccc1F | – | 11.7 µM (active) |
| CCN(CC)S(=O)(=O)c1cccc(C(=O)Nc2ccccc2)c1 | -28% (inactive) | – |
| CN(C)S(=O)(=O)c1ccc(N2CCCC2)c(C(=O)Nc2ccc(Br)cc2F)c1 | – | 8.28 µM (active) |
| CN(C)C(=O)Oc1ccc(NC(=O)N2CCOCC2)cc1 | – | 3.29 µM (active) |
| COc1ccc(CSc2nnnn2-c2ccc(C(=O)O)cc2)cc1 | 1.63% (inactive) | – |
| COc1ccc(Nc2cc(=O)oc3ccccc23)cc1 | – | 2.62 µM (active) |
